Most compounds without a hit are left out; they make up all but 3.4% or so of the library.
AmpC inh no detg: blocks E. coli AmpC beta-lactamase in detergent-free assay | P00811 | AmpC nitrocefin hydrolysis, absorbance 480 nm, 0.0001% Triton | Potency, µM (top dose mostly 57.1 µM), without a hit: top-dose activity change, negative = inhibition, actives largely listed as inhibitors | actives 0.52% (n = 330,000) | AID 485341;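 also: plate controls were no compound for no effect and no enzyme for full effect; nearly all actives have a fitted effect of over 20% in size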
Target sequence (P00811 whole entry, looked up): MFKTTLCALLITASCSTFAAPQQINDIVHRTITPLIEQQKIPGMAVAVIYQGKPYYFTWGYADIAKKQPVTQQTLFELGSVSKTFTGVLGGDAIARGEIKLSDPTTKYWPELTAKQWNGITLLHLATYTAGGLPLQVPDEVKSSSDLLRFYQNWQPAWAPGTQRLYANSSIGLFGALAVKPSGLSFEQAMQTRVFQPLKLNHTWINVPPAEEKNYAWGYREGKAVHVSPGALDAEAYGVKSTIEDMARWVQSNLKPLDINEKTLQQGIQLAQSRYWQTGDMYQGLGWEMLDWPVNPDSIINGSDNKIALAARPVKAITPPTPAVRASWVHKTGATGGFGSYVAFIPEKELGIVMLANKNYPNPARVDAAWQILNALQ
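AmpC (5.3 nM in the dispensed reagent) in 20 mM phosphate pH 7.0 with 0.01% (detergent screen) or 0.0001% Triton X-100 was preincubated with compounds for 15 min at room temperature. Nitrocefin was then added from an 800 uM solution, and hydrolysis was followed at 480 nm.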
Sm TGR inh: S. mansoni TGR enzyme inhibition. Potency, µM (top dose mostly 114 µM), inactives show at the top dose activity change, negative = inhibition, actives largely listed as inhibitors. Q962Y6. actives 3% (n = 360,000). purified TGR, DTNB reduction, TNB absorbance 405 nm; also: nearly all actives have a fitted effect of over 60% in size
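First, TGR (20 nM dispensed) and NADPH were mixed with compound. Second, a 15 min room-temperature incubation followed. Third, further NADPH and then DTNB were added to start the reaction. Finally, TNB absorbance was monitored kinetically.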
Giardia FBPA inh-1: inhibitors of Giardia lamblia fructose-1,6-bisphosphate aldolase | A8B2U2 | purified Giardia FBPA | actives 0.71% (n = 290,000) | Potency, µM (highest dose often 59.6 µM), without a hit: top-dose activity, negative = inhibition, hits mostly inhibitors; also: nearly all actives have a fitted effect of over 55% in size
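40 nM FBPA preincubated 10 min at RT with compound (up to 57.5 uM final), then substrate plus GAPDH/TPI/NAD/arsenate coupling and diaphorase/resazurin added. Fluorescence read after 20 min at RT, 525/598 nm.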
AmpC inh detg: inhibitors of E. coli AmpC beta-lactamase with detergent. AmpC hydrolysis of nitrocefin, absorbance 480 nm, 0.01% Triton. Potency, µM (highest dose often 114 µM), without a hit: at the highest dose activity change, negative = inhibition, usual class: inhibitors. actives 0.041% (n = 370,000). AID 485294;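 also: 0% = no-compound wells and -100% = no-enzyme wells; nearly all actives have a fitted effect of over 25% in size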
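20 mM phosphate pH 7.0 + 0.01% (detergent screen) or 0.0001% Triton X-100; 5.3 nM AmpC reagent; cpd preinc 15 min RT; nitrocefin (800 uM stock) to start; A480 q20 s × 4 min; Activity was normalised to no-enzyme and no-compound control wells.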
RE007 growth inh: less growth of the S. pombe RE007 Vpr strain; S. pombe RE007 Vpr strain, BacTiter-Glo ATP luminescence, 24 h; Potency, µM (doses to about 92.2 µM), for the others: at the top dose activity change, negative = less growth, most hits filed as inhibitors; actives 0.21% (n = 360,000); active = well fitted falling curve with a large enough effect; inconclusive = small, poorly fitted or top-dose-only effect; inactive = no such curve, though single readings can be large or run the other way; also: nearly all actives have a fitted effect of over 50% in size
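Fission yeast RE007 carrying one integrated HIV-1 vpr copy, seeded at OD 0.01 in PMG+AL medium with 23 nL pinned compound. Grown 24 h at 30 degrees; viability read by BacTiter-Glo luminescence after 5 min.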
Giardia growth: Giardia lamblia growth inhibition. shares compounds with Giardia FBPA inh-1. Giardia lamblia trophozoite growth inhibition. Potency, µM (top dose mostly 57.5 µM), without a hit: top-dose activity change, negative = inhibition, usual class: inhibitors. actives 5% (n = 1,500). AID 2785;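 also: trophozoites exposed to compound for 48 h at 37 °C; nearly all actives have a fitted effect of over 70% in size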
Mammalian tox: mammalian cytotoxicity of Giardia aldolase inhibitor hits; shares compounds with Giardia FBPA inh-1; mammalian cell viability counter-screen, qHTS; Potency, µM (series often up to 57.5 µM), for the others: at the top dose viability change, negative = toxicity, hits mostly inhibitors; actives 4% (n = 1,500); AID 2786;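 also: Chinese hamster ovary cells used as mammalian cytotoxicity surrogate; viability measured as cellular ATP by luminescence; compound exposure lasted 48 h before reading; nearly all actives have a fitted effect of over 60% in size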
Giardia FBPA inh-2: confirmation of Giardia fructose-bisphosphate aldolase inhibitors | Potency, µM (titrated, usually from 57.5 µM), inactives show at the highest dose activity change, negative = inhibition, hits mostly inhibitors | AID 2787 | actives 5% (n = 1,500) | purified Giardia aldolase enzyme activity, qHTS | shares compounds with Giardia FBPA inh-1; also: nearly all actives have a fitted effect of over 45% in size
Rabbit aldolase: selectivity test for Giardia aldolase inhibitors: rabbit aldolase; shares compounds with Giardia FBPA inh-1; Potency, µM (highest dose often 57.5 µM), inactives show at the highest dose activity, negative = inhibition, usual class: inhibitors; Rabbit muscle FBPA enzyme inhibition, selectivity counter-screen; actives 4% (n = 1,500); also: nearly all actives have a fitted effect of over 60% in size
Target sequence (P00883 whole entry, looked up): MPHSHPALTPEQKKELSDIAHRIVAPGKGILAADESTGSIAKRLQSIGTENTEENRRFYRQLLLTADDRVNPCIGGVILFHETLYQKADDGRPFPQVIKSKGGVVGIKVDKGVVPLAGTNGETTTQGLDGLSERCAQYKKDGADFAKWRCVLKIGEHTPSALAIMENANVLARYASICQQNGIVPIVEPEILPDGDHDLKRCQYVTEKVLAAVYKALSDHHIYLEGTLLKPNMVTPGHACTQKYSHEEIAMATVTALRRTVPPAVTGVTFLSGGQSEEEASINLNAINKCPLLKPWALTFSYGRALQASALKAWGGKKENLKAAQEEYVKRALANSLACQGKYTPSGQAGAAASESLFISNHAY
GAPDH counter: counter-screen for Giardia aldolase inhibitors: GAPDH coupling enzyme; AID 2795; actives 6% (n = 1,500); Potency, µM (series often up to 57.5 µM), without a hit: top-dose activity change, negative = inhibition, actives largely listed as inhibitors; GAPDH coupling enzyme counterscreen, biochemical, qHTS; shares compounds with Giardia FBPA inh-1; also: nearly all actives have a fitted effect of over 55% in size
* = called active by the depositor; ? = inconclusive; nt = no result given; [ ] = remark or other dose. Unless noted, calls follow the shape of the dose curve; as a rule, active = well fitted curve in the direction sought with a large enough effect; inconclusive = small, poorly fitted or top-dose-only effect, or another doubt; inactive = no such curve, though single readings can be large; an effect the other way counts as inactive or inconclusive. Unless noted, % is scaled to controls: 0 for no effect and ±100 for the full control effect; potency is read from the fitted curve at half-maximal effect.

SMILES	AmpC inh no detg	Sm TGR inh	Giardia FBPA inh-1	AmpC inh detg	RE007 growth inh	Giardia growth	Mammalian tox	Giardia FBPA inh-2	Rabbit aldolase	GAPDH counter
COC(=O)/C(=C/Nc1cccc2ccccc12)[N+](=O)[O-]	-19%	-2%	?	10%	-1%	-19%[38.3 µM]	-15%	?	?	?
C(=C\c1ccccc1)/CN1CCN(C(c2ccccc2)c2nnnn2C2CCCC2)CC1 (centres undefined)	nt	nt	nt	nt	-16%	nt	nt	nt	nt	nt
CC(C)(C)c1ccc(NC(=O)CC2(C(F)(F)F)OCCO2)cc1	3%	-6%[11.4 µM]	-2%	-7%	13%	nt	nt	nt	nt	nt
NNC(=O)c1cc(O)c(O)c(O)c1	1%	0%	?	-5%	13%	nt	nt	nt	nt	nt
COc1cc(-c2nc(C(=O)NCC3CCCO3)cc3c2[nH]c2ccccc23)cc(OC)c1OC (centres undefined)	253%	4%	8.9µM*	-8%	0%	-9%	40µM*	-1%	-9%	-1%
COc1ccccc1-c1nnc(SCC(=O)c2ccc(Cl)cc2)n1-c1ccccc1	nt	9%	nt	1%	nt	nt	nt	nt	nt	nt
COc1ccccc1-c1nc(C(=O)NCC2CCCO2)cc2c1[nH]c1ccccc12 (centres undefined)	45%	-22%	-14%	-16%	-1%	nt	nt	nt	nt	nt
CCCCn1nnc(NC(=S)NC(=O)c2cccs2)n1	-17%	?	?	0%	nt	nt	nt	nt	nt	nt
COC(=O)c1ccc(Cl)cc1NC(=O)NC(C)c1c(-n2cccc2)sc(C)c1C (centres undefined)	nt	-8%	nt	-1%	nt	nt	nt	nt	nt	nt
CCn1c(SCC(=O)c2ccc(O)c(O)c2)nnc1-c1ccccc1OC	-22%	-12%	3.2µM*	-10%	2%	?	-1%	-24%	-18%	0%
CCc1cccc(CC)c1NC(=O)C1CCC(CNS(=O)(=O)c2cccc3nsnc23)CC1 (centres undefined)	nt	10%	nt	1%	nt	nt	nt	nt	nt	nt
C=CCn1c(SCC(=O)c2ccc(O)c(O)c2)nnc1-c1cccnc1	-33%	?	16µM*	1%	-13%	27%[10.4 µM]	23%	-25%	-20%	-4%
CCCC(=O)OC/C(O)=C(\C#N)c1nc2ccccc2[nH]1	0%[2.29 µM]	-6%	?	1%	4%	nt	nt	nt	nt	nt
C=CCn1c(SCC(=O)c2ccc(O)c(O)c2)nnc1-c1cccc(C)c1	-25%	-17%	nt	0%	-14%	nt	nt	nt	nt	nt
COC(=O)C(N)CCCN=C(N)N[N+](=O)[O-] (centres undefined)	nt	nt	-2%	nt	nt	nt	nt	nt	nt	nt
Cc1nc(=S)n(-c2ccccc2)[nH]1	-15%	4%	-24%	-1%	1%	nt	nt	nt	nt	nt
CCn1c(SCC(=O)c2ccc(O)c(O)c2)nnc1-c1ccccc1	-20%	-28%	2.2µM*	-12%	18%	-20%	-15%	-27%	-29%	-1%
CC(C)C(=O)OC/C(O)=C(\C#N)c1nc2ccccc2[nH]1	-32%	4%	20µM*	8%	-5%	3%[10.4 µM]	-8%	-8%	-3%	-15%
COc1ccc(-c2cc(-c3ccco3)[nH]c(=O)c2C#N)cc1	-36%	3.2µM*	20µM*	-11%	0%	-29%	-7%	-12%	-1%	-1%
Cc1ccc(N2CCN(/N=C/c3cccnc3)CC2)cc1	-3%	4%	6%	-7%	-18%	nt	nt	nt	nt	nt
N#C/C(=C(/O)COC(=O)c1cccnc1Cl)c1nc2ccccc2[nH]1	-39%	4%	18µM*	0%	5%	20%	-4%	-16%	-13%	-14%
Cc1cccc(C)c1OCC(=O)OC/C(O)=C(\C#N)c1nc2ccccc2[nH]1	-23%	1%	-15%	-13%	14%	nt	nt	nt	nt	nt
C=CCn1c(SCC(=O)c2ccc(O)c(O)c2)nnc1-c1ccccc1OC	-56%	0%	3.2µM*	-18%	-9%	?	?	-19%	-18%	8%
Cc1ccc(/C=C2\SC(=S)N(C3CCS(=O)(=O)C3)C2=O)o1 (centres undefined)	-47%	?	?	2%	6%	nt	nt	nt	nt	nt
O=C(O)c1cc(O)c(O)c(O)c1	nt	nt	3.5µM*	nt	nt	-29%[38.3 µM]	40µM*	14µM*	20µM*	25µM*
SMILES	AmpC inh no detg	Sm TGR inh	Giardia FBPA inh-1	AmpC inh detg	RE007 growth inh	Giardia growth	Mammalian tox	Giardia FBPA inh-2	Rabbit aldolase	GAPDH counter
Nc1nc(=S)n(-c2ccccc2)[nH]1	-11%	-11%	7.1µM*	-2%	4%	19%	-1%	2%	5%	9%
COC(=O)[C@@H](N)CS	-21%	5%	16µM*	-8%	-10%[18.4 µM]	3%[10.4 µM]	1%	4%	11%	13%
CC1=C(C#N)C(=O)N(C2CCS(=O)(=O)C2)C(=O)/C1=C\c1ccc(C)o1 (centres undefined)	13%	16µM*	13µM*	-12%	nt	47%	5%	?	?	?
N#C/C(=C(/O)COC(=O)c1ccc(O)cc1)c1nc2ccccc2[nH]1	-36%	-11%	10µM*	3%	-11%	-15%	1%	-7%	2%	3%
COc1ccc(S(=O)(=O)N2CCN(C3CC4CCC3C4)CC2)cc1 (centres undefined)	-13%	0%	-23%	-7%	-5%	nt	nt	nt	nt	nt
Cc1ccc(S(=O)(=O)N2CCN(C3CC4CCC3C4)CC2)cc1 (centres undefined)	-20%	7%	14µM*	0%	1%	18%	-1%	3%	0%	14%
COc1ccc(-c2cc(C(F)(F)F)c(C#N)c(=O)[nH]2)cc1	-15%	-34%	-3%	1%	10%	nt	nt	nt	nt	nt
C=CCn1c(SCC(=O)c2ccc(O)c(O)c2)nnc1-c1cccc(Cl)c1	-23%	-17%	nt	-8%	1%	nt	nt	nt	nt	nt
COCC(=O)OC/C(O)=C(\C#N)c1nc2ccccc2[nH]1	-10%	-32%	16µM*	6%	-12%	10%[10.4 µM]	?	-1%	-1%	1%
CC(=O)N1c2ccccc2S(=O)(=O)c2ccccc21	-7%	-4%	nt	-10%	-9%	nt	nt	nt	nt	nt
